# The supplement of paper PMC12819154, “High-throughput peptide-centric local stability assay extends protein–ligand identification to membrane proteins, tissues and bacteria” (Nature Structural & Molecular Biology, 2025)
# Compound: Nc1ncnc2c1ncn2[C@@H]1O[C@H](COP(=O)(O)OP(=O)(O)OP(=O)(O)O)[C@@H](O)[C@H]1O [adenosine 5'-triphosphate]
# Test: log2 fold change of tryptic peptide abundance, ligand vs vehicle (limited proteolysis) (log2 ratio); higher = more trypsin-susceptible (destabilized)
# Settings: ligand concentration: 5 mM; sample: E. coli desalted lysate; replicate design: treated before aliquoting
# Method: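 HT-PELSA: desalted E. coli K-12 BW25113 lysate (with 12 mM MgCl2) incubated with 5 mM ATP (pH 7) or water for 30 min at 25 C, then a 4 min trypsin pulse at 22 C. Peptides were quantified by DIA-MS (4 replicates). Value is the peptide log2 fold change (treated/control); negative = stabilized. Scale: negative = ligand-stabilized region.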
# 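Note: lysate desalted by size exclusion to strip endogenous ATP, peptide intensities built from DIA-NN precursor signals, and peptides missing any value discarded before comparison.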
row,Target,log2 fold change
1,"UniProt P15034 (peptide sequence: QNLTAPATMIDWRPVVHEMR, peptide start residue: 155)",-0.448
2,"UniProt P28904 (peptide sequence: LDVVNLISKDPR, peptide start residue: 199)",-0.478
3,"UniProt P68398 (peptide sequence: EVPVGAVLVHNNR, peptide start residue: 27)",0.483
4,"UniProt P37751 (peptide sequence: SQLTDDDSQFK, peptide start residue: 183)",-0.401
5,"UniProt P11868 (peptide sequence: AWHEGHER, peptide start residue: 285)",-1.02
6,"UniProt P76330 (peptide sequence: FGHQAGDR, peptide start residue: 447)",-3.47
7,"UniProt P0AA41 (peptide sequence: LLAQQFEQHQIQKR, peptide start residue: 72)",-1.05
8,"UniProt P10908 (peptide sequence: VDAGSWYSK, peptide start residue: 79)",-0.858
9,"UniProt P76053 (peptide sequence: NVLIIHGK, peptide start residue: 116)",0.613
10,"UniProt P38035 (peptide sequence: APILLNGPTGAGK, peptide start residue: 209)",-1.38
11,"UniProt P75830 (peptide sequence: TNLDYTR, peptide start residue: 179)",-0.551
12,"UniProt Q59385 (peptide sequence: LVTDEGEK, peptide start residue: 327)",1.76
13,"UniProt P28631 (peptide sequence: YLLCQQPQGHK, peptide start residue: 47)",-0.546
14,"UniProt P25536 (peptide sequence: IVTGIEEQR, peptide start residue: 27)",-1.03
15,"UniProt P00562 (peptide sequence: ILDEAGLPGELR, peptide start residue: 375)",0.23
16,"UniProt P33643 (peptide sequence: IKEWILDQR, peptide start residue: 36)",-0.691
17,"UniProt P45395 (peptide sequence: LHVPLICITGRPESSMAR, peptide start residue: 122)",1.09
18,"UniProt P31548 (peptide sequence: LPGELSGGQR, peptide start residue: 126)",-0.702
19,"UniProt P0AD19 (peptide sequence: GLAMGTASHALGTAR, peptide start residue: 178)",-0.978
20,"UniProt P10423 (peptide sequence: KSWHNVTGSTVIAAHEGK, peptide start residue: 90)",-0.451

row,Target,log2 fold change
1,"UniProt P61517 (peptide sequence: DLDVTATNR, peptide start residue: 190)",0.547
2,"UniProt P13458 (peptide sequence: NQPDGNLQVPR, peptide start residue: 103)",-0.895
3,"UniProt P29131 (peptide sequence: MAGHTNCIR, peptide start residue: 306)",-0.526
4,"UniProt P75828 (peptide sequence: YLDIINR, peptide start residue: 246)",-2.12
5,"UniProt P0AC84 (peptide sequence: QINVFLR, peptide start residue: 212)",0.46
6,"UniProt P33594 (peptide sequence: VLQNAVLPAFPVRR, peptide start residue: 249)",0.401
7,"UniProt P76440 (peptide sequence: EELDEFPASEKEFTSAR, peptide start residue: 286)",0.874
8,"UniProt P77148 (peptide sequence: ILLGEYFR, peptide start residue: 100)",-0.452
9,"UniProt P76043 (peptide sequence: ACSEPNPDYPR, peptide start residue: 284)",-1.41
10,"UniProt P52073 (peptide sequence: LEGGEGSVK, peptide start residue: 217)",-0.566
11,"UniProt P09030 (peptide sequence: CSFLPEER, peptide start residue: 177)",-1.54
12,"UniProt P27300 (peptide sequence: SVDAVIVNGGVPR, peptide start residue: 190)",-2.1
13,"UniProt P00903 (peptide sequence: GLANPLTVTR, peptide start residue: 117)",-0.376
14,"UniProt P0AA39 (peptide sequence: NILQSGER, peptide start residue: 198)",-0.653
15,"UniProt P45527 (peptide sequence: KLQEAVSFVHQHRR, peptide start residue: 46)",0.779
16,"UniProt P27830 (peptide sequence: ASSDHLVR, peptide start residue: 172)",-0.668
17,"UniProt P76226 (peptide sequence: IKPLLHQCVR, peptide start residue: 10)",-1.62
18,"UniProt P18392 (peptide sequence: EHIFEPFVR, peptide start residue: 367)",-1.71
19,"UniProt P27833 (peptide sequence: LCGDGGFTR, peptide start residue: 26)",-0.494
20,"UniProt P69789 (peptide sequence: LYSKAEYK, peptide start residue: 48)",-1.96
